Assay outcomes (PubChem BioAssay)
Most compounds without a hit are left out; they make up all but 3.6% or so of the library.
mHTT-CaM PPI inh – disrupts binding of mutant huntingtin to calmodulin; P42858; AlphaScreen His-mHTT/GST-CaM binding, luminescence; inhibition, % at 15 µM; 3.6% of 190,000 active; AID 1671202
Target sequence (P42858 whole entry, looked up, change not shown): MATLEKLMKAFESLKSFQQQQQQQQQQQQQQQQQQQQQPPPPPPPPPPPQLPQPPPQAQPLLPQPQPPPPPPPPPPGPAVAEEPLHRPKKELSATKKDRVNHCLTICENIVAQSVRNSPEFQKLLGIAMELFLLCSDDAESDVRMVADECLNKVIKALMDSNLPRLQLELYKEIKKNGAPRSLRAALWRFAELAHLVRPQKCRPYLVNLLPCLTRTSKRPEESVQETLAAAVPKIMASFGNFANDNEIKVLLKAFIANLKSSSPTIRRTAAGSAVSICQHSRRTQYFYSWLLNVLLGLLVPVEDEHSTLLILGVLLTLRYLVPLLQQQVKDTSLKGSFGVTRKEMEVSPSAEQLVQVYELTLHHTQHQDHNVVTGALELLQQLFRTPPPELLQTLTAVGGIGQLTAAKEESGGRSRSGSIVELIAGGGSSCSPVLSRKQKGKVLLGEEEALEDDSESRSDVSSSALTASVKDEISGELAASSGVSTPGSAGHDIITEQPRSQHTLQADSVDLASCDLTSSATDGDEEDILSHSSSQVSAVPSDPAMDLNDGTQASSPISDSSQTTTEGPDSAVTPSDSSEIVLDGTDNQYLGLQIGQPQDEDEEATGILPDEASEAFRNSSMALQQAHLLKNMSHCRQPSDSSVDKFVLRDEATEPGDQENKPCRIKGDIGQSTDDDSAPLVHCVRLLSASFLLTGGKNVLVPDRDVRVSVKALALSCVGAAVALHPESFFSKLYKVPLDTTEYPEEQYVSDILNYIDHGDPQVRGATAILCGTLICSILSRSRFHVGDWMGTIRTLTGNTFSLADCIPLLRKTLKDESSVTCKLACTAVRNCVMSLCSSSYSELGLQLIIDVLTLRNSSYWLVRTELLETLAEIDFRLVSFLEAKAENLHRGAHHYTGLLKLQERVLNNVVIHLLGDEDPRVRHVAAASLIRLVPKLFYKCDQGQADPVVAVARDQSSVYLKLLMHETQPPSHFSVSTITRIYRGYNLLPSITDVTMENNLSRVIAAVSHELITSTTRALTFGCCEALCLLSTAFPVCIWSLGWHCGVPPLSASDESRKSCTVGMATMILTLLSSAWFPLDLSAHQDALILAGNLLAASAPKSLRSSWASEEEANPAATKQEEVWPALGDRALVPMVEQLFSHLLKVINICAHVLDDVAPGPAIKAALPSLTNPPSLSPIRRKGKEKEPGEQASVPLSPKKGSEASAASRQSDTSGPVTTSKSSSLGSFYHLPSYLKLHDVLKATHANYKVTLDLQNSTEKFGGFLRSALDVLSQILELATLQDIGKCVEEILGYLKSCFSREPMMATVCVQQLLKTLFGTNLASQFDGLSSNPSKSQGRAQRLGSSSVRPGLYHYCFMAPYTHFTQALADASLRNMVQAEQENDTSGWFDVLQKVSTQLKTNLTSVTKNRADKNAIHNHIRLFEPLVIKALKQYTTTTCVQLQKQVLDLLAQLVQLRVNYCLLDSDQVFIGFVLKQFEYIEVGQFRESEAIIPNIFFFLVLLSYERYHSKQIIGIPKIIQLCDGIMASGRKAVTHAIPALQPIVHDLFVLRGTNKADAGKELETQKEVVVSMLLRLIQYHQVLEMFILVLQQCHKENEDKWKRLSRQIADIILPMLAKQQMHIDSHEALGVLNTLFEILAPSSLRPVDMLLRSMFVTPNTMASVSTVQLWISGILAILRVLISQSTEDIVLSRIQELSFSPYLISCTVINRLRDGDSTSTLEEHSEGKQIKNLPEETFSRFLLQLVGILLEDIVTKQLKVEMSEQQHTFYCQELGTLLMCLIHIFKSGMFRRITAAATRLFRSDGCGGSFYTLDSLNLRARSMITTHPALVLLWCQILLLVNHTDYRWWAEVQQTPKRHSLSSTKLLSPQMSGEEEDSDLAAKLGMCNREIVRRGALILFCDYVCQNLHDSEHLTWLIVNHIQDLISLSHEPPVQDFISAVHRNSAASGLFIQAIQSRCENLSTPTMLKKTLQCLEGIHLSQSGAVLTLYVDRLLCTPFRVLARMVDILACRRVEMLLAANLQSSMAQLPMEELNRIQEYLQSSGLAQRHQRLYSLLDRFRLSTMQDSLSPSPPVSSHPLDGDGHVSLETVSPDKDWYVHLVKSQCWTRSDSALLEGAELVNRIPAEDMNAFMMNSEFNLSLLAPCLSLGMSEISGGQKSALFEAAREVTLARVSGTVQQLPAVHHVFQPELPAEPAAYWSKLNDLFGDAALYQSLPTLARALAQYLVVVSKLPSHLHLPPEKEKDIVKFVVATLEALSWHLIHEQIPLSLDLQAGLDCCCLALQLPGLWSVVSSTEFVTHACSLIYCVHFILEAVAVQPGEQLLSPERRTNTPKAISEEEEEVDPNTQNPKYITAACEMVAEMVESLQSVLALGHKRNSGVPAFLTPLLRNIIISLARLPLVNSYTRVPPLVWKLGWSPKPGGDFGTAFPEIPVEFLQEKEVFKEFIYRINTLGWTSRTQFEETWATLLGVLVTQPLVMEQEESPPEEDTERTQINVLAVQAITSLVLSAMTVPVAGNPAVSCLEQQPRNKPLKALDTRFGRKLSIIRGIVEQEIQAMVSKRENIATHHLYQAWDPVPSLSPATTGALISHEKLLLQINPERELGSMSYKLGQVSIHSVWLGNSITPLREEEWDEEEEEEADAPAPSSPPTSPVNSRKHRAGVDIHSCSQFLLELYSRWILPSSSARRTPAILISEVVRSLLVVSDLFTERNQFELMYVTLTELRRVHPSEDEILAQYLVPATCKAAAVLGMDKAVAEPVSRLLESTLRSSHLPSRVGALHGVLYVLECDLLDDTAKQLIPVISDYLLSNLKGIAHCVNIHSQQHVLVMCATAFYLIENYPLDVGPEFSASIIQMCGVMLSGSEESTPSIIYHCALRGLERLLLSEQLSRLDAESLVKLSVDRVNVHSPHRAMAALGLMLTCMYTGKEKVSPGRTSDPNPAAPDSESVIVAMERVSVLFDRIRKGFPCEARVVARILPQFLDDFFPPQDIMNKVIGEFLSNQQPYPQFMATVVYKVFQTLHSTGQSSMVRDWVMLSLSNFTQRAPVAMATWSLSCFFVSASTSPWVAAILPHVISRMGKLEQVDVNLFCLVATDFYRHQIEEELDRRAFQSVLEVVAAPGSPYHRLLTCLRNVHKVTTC
Pf apPOL block – Pf-apPOL DNA polymerase inhibition. Recombinant Pf-apPOL, molecular beacon fluorescence, 1.5 h. inhibition, % at 10 µM. 0.25% of 210,000 active. AID 1794808
Numbers stand for hits; 0 = inactive; - = no result given; + = active, no number; ! = not active in a repeat. No stated cut-off is given here; in the data, active means inhibition above about 50%; inactive means the rest.

SMILES | mHTT-CaM PPI inh | Pf apPOL block
CCc1nc(N2CCCC2=O)sc1C(=O)N1CCN(c2cccc(C)c2C)CC1 | 63.8 | 0
N#C/C(=C\c1ccc(O)c(O)c1)c1nc(-c2cccc([N+](=O)[O-])c2)cs1 | 66 | 0
O=C(O)Cc1nc(-c2cccnc2)n[nH]1 | 0 | 0
O=C(C1=NN(c2ccccc2)C2(C(=O)c3ccccc3C2=O)C1c1ccc(Cl)cc1)c1ccccc1 (configuration not stated) | - | 0
COc1ccc(C=C2SC(=S)N(C(C(=O)O)C(C)C)C2=O)cc1 (configuration not stated) | 0 | 0
Cc1ccc(C)n1-c1ccc(Cl)c(C(=O)NN)c1 | 0 | 0
COc1ccc(OC)c(NC(=O)N2CCCC2c2c(C)noc2C)c1 (configuration not stated) | 0 | 0
NC(=S)N/N=C/c1cc(Br)cc(Br)c1O | + | -
CC(=O)NC(c1ccc(Cl)cc1)c1cc([N+](=O)[O-])c2cccnc2c1O (configuration not stated) | 100 | 0
Cc1cccc(C(=O)N2CCc3c(c(C(=O)NCc4ccccc4)nn3C)C2)c1 | 88 | 0
O=c1oc2c(-c3cccc(C(F)(F)F)c3)cc(O)cc2s1 | 0 | 0
COc1ccc(OC)c(C=C2C(=O)OC(C)(C(C)(C)C)OC2=O)c1 (configuration not stated) | 0 | 0
COc1ccc(N2CCN(C(=O)C3COc4ccccc4O3)CC2)cc1 (configuration not stated) | 0 | 0
CC1CCN(C(=O)C2c3ccccc3CCN2CC(=O)Nc2ccc(F)cc2F)CC1 (configuration not stated) | 0 | 0
CCCCn1cc([N+](=O)[O-])nc1C | - | 0
CCCCOc1ccc(-c2nc(-c3ccncc3)no2)cc1 | 0 | 0
COc1ccccc1Cn1c(C(=O)N2CCNC(C)C2)cc2ccoc21 (configuration not stated) | 0 | 0
CC(C)C1N=C(N)C(=C(C#N)C#N)N1 (configuration not stated) | 0 | -
CC(=O)c1cccc(NC(=O)c2ccccc2F)c1 | 0 | 0
CCn1cc2c3c(cccc31)CN(C(=O)NCc1cccc(OC)c1)CC2 | 0 | 0
Cc1ccc(C2CC(c3cc(Cl)ccc3O)=NC3(CCN(C)CC3)N2)cc1 (configuration not stated) | 100 | 0
COc1ccc(C2/C=C\CN[C@@H](Cc3ccccc3)C(=O)N2Cc2ccc(F)cc2)cc1 (some centres not stated) | 63.9 | 0
Cc1ccc(Nc2nc(-c3ccc([N+](=O)[O-])cc3)cs2)cc1C | 75.2 | 0
Cn1c(C(=O)NC(C)(C)C)cc2c1CCN(Cc1cccc(F)c1)C2 | 0 | 0
COc1cccc(C2Oc3ccccc3C3=C2C(c2ccc(C)cc2)n2ncnc2N3)c1 (configuration not stated) | 0 | 0
SMILES | mHTT-CaM PPI inh | Pf apPOL block
COc1ccc(NC(=O)N2CC3CCCN3c3ccccc32)c(OC)c1 (configuration not stated) | 90 | 0
COc1cc(/C=C2\C(=O)NC(=O)N(c3ccc(C)cc3)C2=O)cc(Cl)c1O | 0 | 0
Cc1ccc2nc(-c3ccc(N=Cc4ccc5c(c4)OCO5)cc3O)oc2c1 | 60 | 0
O=C(NCc1ccccc1F)C1Cc2ccccc2N2CCN(c3cnccn3)CC12 (configuration not stated) | 84 | 0
Cc1ccccc1-n1nc2c(c1NC(=O)c1ccco1)CSC2 | 0 | 0
O=[N+]([O-])c1c(Cl)cc(O)c2c1C1C=CCC1C(c1ccc(Br)cc1)N2 (configuration not stated) | 98 | 0
CCOCCCNC(=O)c1cc(Sc2ccc(Cl)cc2)nc2ccccc12 | 0 | 0
Cc1ccc(C(=O)N2CCc3c(c(-c4nc(-c5ccccc5)no4)nn3C)C2)cc1 | 0 | 0
O=C1/C(=C/c2ccc([N+](=O)[O-])cc2)C=C(c2ccccc2)N1c1ccccc1O | 0 | 0
CC1C(=O)N(Cc2cn(CC3CCCCC3)nn2)CCS(=O)(=O)N1Cc1ccc(-c2ccncc2)cc1 (configuration not stated) | 0 | 0
CCCN1C(=O)Cc2cc(C(=O)N3CCN(c4ccc(C)cc4)CC3)ccc21 | 0 | 0
CCCNC(=O)C1CC(c2ccccc2OC)=NO1 (configuration not stated) | 0 | 0
Cc1ccc(C2=NN(C(=O)CN3CCCC3)C(c3ccc4c(c3)OCO4)C2)cc1 (configuration not stated) | 0 | 0
O=C1c2cccc3cccc(c23)C(=O)N1CC1CCN(C(=O)C23CC4CC(CC(C4)C2)C3)CC1 | 0 | 0
Cc1nc(C)c2c(n1)N(CC1CCCCC1)C(=O)CC2 | 0 | 50
COc1ccccc1NC1=C(Cl)C(=O)c2ccccc2C1=O | - | 0
Cc1ccc(NC(=O)Cn2[nH]c3c(cnc4ccc(Cl)cc43)c2=O)cc1 | 0 | 0
O=[N+]([O-])c1cc(Oc2ccc3c(c2)CCC3)cc(-n2cnnn2)c1 | 51 | -
CO/N=C(/c1nonc1N)N1CCN(c2ccc([N+](=O)[O-])cc2)CC1 | 0 | 0
CC(C)COC(=O)Oc1c(Cl)cc2oc(=O)sc2c1[N+](=O)[O-] | 82 | 0
O=[N+]([O-])c1ccc(NCCNS(=O)(=O)Cc2ccccc2)c(Cl)c1 | 0 | 0
CC(=O)N1c2c(cc(Br)cc2S(=O)(=O)Nc2ccc(C(F)(F)F)cc2)CC1C (configuration not stated) | 91 | 0
CC1=C(C(=O)Nc2ccc(C)c(Cl)c2)C(c2ccccc2Cl)NC(=O)N1 (configuration not stated) | 90 | 0
CN1CCCN(Cc2ccc(Br)cc2)CC1 | 0 | 75
COc1ccccc1CCC(=O)N1CCCn2nc(-c3ccc(C)cc3)cc2C1 | 0 | 0
SMILES | mHTT-CaM PPI inh | Pf apPOL block
O=C1NC2(CCN(Cc3cccnc3)CC2)Nc2ccccc21 | 0 | 0
COC(=O)c1sc(SC)c(S(=O)(=O)c2ccc(Cl)cc2)c1N | - | 0
CCN(CC)c1ccc(N)c(C)c1 | 58.0 | 0
Cc1ccc(-c2nc(CSc3nc(C)c(C)c(=O)[nH]3)no2)cc1 | 0 | 0
CC1=NN(c2ccccc2)C(=O)/C1=C/c1ccccc1F | 0 | 0
Cc1cccc(C2=NN(c3ccccc3)[C@@H](C(=O)N3CCOC3=O)[C@@H]2c2ccccc2)c1 | 0 | 0
CC1CN(Cc2cc([N+](=O)[O-])c3cccnc3c2O)CC(C)O1 (configuration not stated) | 100 | 0
COc1ccc(NC(=O)c2ccc(-c3cccc(Cl)c3)o2)cc1OC | 0 | 0
COC(=O)c1cnc2nc(C)ccc2c1Nc1ccc(C)cc1Cl | 0 | 0
CN(C)c1ccc(C(=O)N2CCc3cn(C)c4cccc(c34)C2)cc1 | 0 | 0
CCCCC(=O)NCCC1CCN(C(=O)c2ccccc2)CC1 | 0 | 0
CC(C)(C)NC(=O)c1ccncc1 | 0 | 0
N#C/C(=C\c1ccc(O)c(Br)c1)c1nc(-c2cccc([N+](=O)[O-])c2)cs1 | 0 | 0
Brc1cccc(CN2CCC(N3CCCCCC3)CC2)c1 | 0 | 70
Cc1cc(N)c(-n2c(C)c3c(C)nnc(C)c3c2C)cc1C | 88 | 0
Cc1cccc(Nc2nc(C)c(C(=O)N3CCN(c4ccccc4)CC3)s2)n1 | 0 | 0
NCCCCCCNc1nc2c(=O)[nH]cnc2n1C1OC(CO)C(O)C1O (configuration not stated) | 0 | -
COc1ccc(C(C)=NOC(=O)c2ccc(Cl)cc2)cc1CSc1ccccn1 | - | 0
O=C(Cc1c[nH]c2ccccc12)N(CC1CCCO1)C1(C(=O)NC2CCCCC2)CCCCC1 (configuration not stated) | 87.0 | 0
Cn1c(=O)c2c(nc3n(CCO)c(-c4ccc(F)cc4)cn23)n(C)c1=O | 0 | 0
O=C(COc1ccc(F)cc1)N1CCC(CCOc2ccccc2)CC1 | 70 | 0
